HCV inhibitor: qHTS Assay for Inhibitors of Hepatitis C Virus (HCV) | Huh7.5.1 HCVcc-Cre infection, luciferase reporter, 44 h | Potency, µM (highest dose often 41.8 µM), actives largely listed as inhibitors | 340,000 tested, 3.4% active
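Compounds are dispensed onto cells plated 4 h earlier at 1,000 per well, with HCVcc-Cre virus (about 0.5 moi) added next. Following 44 h of culture, luminescent signal is measured for 15 sec after 15 min with substrate at room temperature.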
MARV entry inh: qHTS for inhibitors of binding or entry into cells for Marburg Virus | Potency, µM (highest dose often 37.8 µM), hits mostly inhibitors | 300,000 tested, 1.8% active | Marburg virus pseudotyped entry inhibition, cell reporter; calls by dose curve; tested in HEK293 cells
HCMV antiviral: qHTS Assay for inhibitors of the human cytomegalovirus (HCMV) | HFF cells, HCMV-luciferase reporter, 72 h; stronger effect = lower value | activity change, negative = inhibition, % at 57.5 µM | 410,000 tested, 4.5% active; in the data active = activity change below about -60%; inconclusive = no clear call, values can overlap the other calls; inactive = above about -39%
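After 16 h attachment at 37C, HFF cells received test compound and HCMV-luciferase (1 PFU/cell); reporter luminescence read 72 h later, data normalized against buffer-only and known inhibitor Salinomycin.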
Pf growth 96h: Primary qHTS for delayed death inhibitors of the malarial parasite plastid, 96 hour incubation; AID 504834, 2011; P. falciparum luciferase reporter growth, 96 h; 320,000 tested, 6.9% active; Potency, µM (series often up to 28.7 µM), usual class: inhibitors
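P. falciparum expressing integrated firefly luciferase grown in erythrocytes (2% hematocrit, 0.05% parasitemia final) with compounds for 96 hours at 37 C, 5% CO2. Growth inhibition read as loss of luminescence after adding luciferase detection reagent.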
Lassa entry inh: qHTS for Inhibitors of binding or entry into cells for Lassa Virus | 300,000 tested, 1.2% active | Potency, µM (titrated, usually from 37.9 µM), actives largely listed as inhibitors | Lassa virus pseudotype entry inhibition, cell reporter; calls by dose curve; tested in HEK293 cells; also: nearly all actives have a fitted effect of over 50% in size
Pf growth 48h: Primary qHTS for delayed death inhibitors of the malarial parasite plastid, 48 hour incubation; P. falciparum luciferase growth in erythrocytes, 48 h; Potency, µM (series often up to 28.7 µM), most hits filed as inhibitors; 310,000 tested, 5.9% active; AID 504832, 2011
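First compound was added to culture medium, then infected red cells at 0.1% parasitemia and 2% hematocrit (final). After incubation at 37 C under 5% CO2, luciferase detection reagent was dispensed and light output recorded.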
A number is an active result; - = inactive; ? = inconclusive; . = not tested or not shown; [ ] = remark or other dose. Only some compounds are listed: those with a hit (about 14% of all), similar ones and a draw of the others. Unless noted, calls follow the shape of the dose curve; as a rule, active = well fitted inhibition curve with a large enough effect; inconclusive = small, poorly fitted or top-dose-only effect, or another doubt; inactive = no such curve, though single readings can be large or run the other way.

SMILES	HCV inhibitor	MARV entry inh	HCMV antiviral	Pf growth 96h	Lassa entry inh	Pf growth 48h
Cc1nonc1CN(C)C(=O)CC1C(=O)NCCN1Cc1ccccc1C(F)(F)F (stereo not drawn)	-	-	-	-	-	-
CCOCCCn1c(SC(C(=O)Nc2cc(C)ccc2C)c2ccccc2)nnc1-c1ccc(Cl)cc1 (stereo not drawn)	?	?	-	9.3µM	?	12µM
CCC(C)NC(=O)C1CCC(CNS(=O)(=O)c2cccc3nsnc23)CC1 (stereo not drawn)	-	-	-	-	-	-
O=C(Nc1cccc(C(F)(F)F)c1)c1csc([C@@H]2O[C@H](CO)[C@@H](O)[C@H]2O)n1	.	.	-	.	.	.
O=[N+]([O-])c1cccc(-c2cc3cccc[n+]3cc2-c2cccc([N+](=O)[O-])c2)c1	-	-	-	0.17µM	-	0.52µM
COCCn1c(-c2ccc(OC)cc2)cnc1SCC(=O)Nc1cc(C)on1	?	?	-86.2	.	-	.
CSc1ccccc1NC(=O)CN(C)CC(=O)Nc1ccc(S(=O)(=O)N2CCCC2)cc1	-	-	-	.	-	.
CCc1cccc(Nc2cc(C)nc3nc(C)nn23)c1	-	.	-	8.3µM	.	5.2µM
Cc1ccc(C(O)(c2ccc(C)c(C)c2)C2CN3CCC2CC3)cc1C (stereo not drawn)	?	.	-97.3	?	.	-[0.00184 µM]
C[C@H](N)c1cccc(Cl)c1Cl	.	-	.	.	.	.
CCCOc1ccc(/C=C/C(=O)Nc2sc3c(c2C(=O)OCC)CCC(C)C3)cc1OC (stereo not drawn)	.	.	-	.	-	.
COC(=O)[C@@]1(C=C2c3ccc(F)cc3[C@@H](OC)[C@@H]2C)[C@@H]2Oc3ccccc3[C@@H]21	.	-	.	.	.	.
Cc1cc(NC(=O)c2cn(C3CCCCC3)c(=O)c3c2c2ccccc2n3C)no1	11µM	.	-	?	.	.
CN1C(=O)N(c2ccccc2)[C@@H](Nc2nncs2)C1(C)C	.	-	.	.	.	.
CC1(C)Cc2c(C#N)c(NCc3ccco3)nc(-c3ccco3)c2CO1	-	-	-	.	-	-
Cc1ccc(-c2cc(NC(=O)Cc3c[nH]c4ccccc34)ccc2N(C)c2cccnc2)cc1	.	.	-	.	.	.
N#CCCCn1c(-c2ccccc2)noc1=O	-	-	-	3.7µM	-	-
Cc1cccc(C)c1NC(=O)CCCn1nc(C)c2c(C)n(-c3ccccc3)nc2c1=O	-	.	-	12µM	.	-
CC(=O)c1ccc(NC(=O)c2ccc(-c3ccc(Cl)cc3)o2)cc1	.	.	-	.	-	.
CC(=O)c1c(C(C)=O)c(C)n(C2CCCCC2)c1C	-	-	?	1.5µM	-	-
O=C(NCc1cccc(F)c1)c1ccc2nc(CCc3ccccc3)oc2c1	.	.	-	.	-	.
Cc1cccc(S(=O)(=O)c2c(N)n(/N=C/c3ccco3)c3nc4ccccc4nc23)c1	2.5µM	?	-	-[5.75 µM]	-	8.3µM
CCc1ccc(OCC(=O)N(Cc2ccc(OC)cc2)C2CCS(=O)(=O)C2)cc1 (stereo not drawn)	.	.	-	.	-	.
COc1ccc(-c2nnc(NC(=O)c3ccc([N+](=O)[O-])o3)o2)c(OC)c1	?	-	-94	12µM	-	15µM
CC(=O)C1=C(C)N(Cc2ccccc2)C(=O)N[C@H]1c1cccc(C(F)(F)F)c1	?	-	-69	?	-	?
SMILES	HCV inhibitor	MARV entry inh	HCMV antiviral	Pf growth 96h	Lassa entry inh	Pf growth 48h
N#CCSc1ccccc1NC(=O)COC(=O)CCNC(=O)c1ccc([N+](=O)[O-])cc1	-	?	-	-	-	-
CCOC(=O)C1=C(CNCc2ccccc2)NC(=O)NC1c1ccc(C)cc1 (stereo not drawn)	.	-	-69.7	.	-	.
CCCc1cc(C(=O)Nc2cc(OC)c(Cl)cc2OC)no1	-	.	-	-	.	.
COc1ccccc1CNC(=O)Cc1csc2nc(-c3ccc(F)cc3)cn12	.	.	-	.	-	.
Cc1ccc(O)c(C(=O)c2cc(C#N)c(=O)n(C(C)c3ccccc3)c2)c1 (stereo not drawn)	-	-	-	5.9µM	?	3.3µM
Cc1oc(-c2ccccc2F)nc1CS(=O)CC(=O)NCc1ccc(F)cc1 (stereo not drawn)	-	.	-	2.94µM	.	-
COc1ccc(S(=O)(=O)N2CCN(c3ccccc3OC)CC2)cc1-c1noc(C)n1	.	-	?	.	-	.
CC(NC(=O)CC(c1ccccc1)c1cc(Cl)ccc1O)c1ccccc1 (stereo not drawn)	?	-	-	-	?	?
CCOC(=O)C(C(=O)OCC)c1cc(Br)c2noc3c2c1C(=O)c1ccccc1-3	?	?	-106	-	11µM	-
COc1cc(/C=N/NC(=S)NC(C)C)ccc1OCC(=O)Nc1c(C)cc(C)cc1C	-	?	-	13µM	-	12µM
O=C(c1ccccc1O)N1N=C(C(F)(F)F)CC1(O)c1ccc([N+](=O)[O-])cc1 (stereo not drawn)	-	.	-102	-	.	-
C/C(=N\Nc1nc(N)cc(Cl)n1)c1ccc(Cl)c(Cl)c1	11µM	-	-	-	-	?
O=C(N/N=C/c1c(O)n(-c2ccccc2Cl)c(=O)c2ccccc12)C1COc2ccccc2O1 (stereo not drawn)	-	?	.	?	?	-
COc1ccc(C(=O)N/N=C/c2ccc(OC)c(COc3ccc(F)cc3F)c2)cc1	?	?	-	-	2.24µM	?
CCOc1ccc(C(=O)N/N=C/c2ccc(SC)cc2)cc1	-	-	-	?	2.82µM	-
CC(C)(C)c1cc(C(=O)N/N=C/c2ccc(F)cc2)n(-c2ccccc2)n1	?	?	-74	?	-	?
CSc1cccc(NS(=O)(=O)c2ccc(C(C)=O)cc2)c1	?	?	-67.6	-	?	-
O=C(N/N=C/c1ccccn1)c1cc(-c2ccc(Br)cc2)nc2ccccc12	?	?	-99.6	-	?	?
CCNC(=O)C1CC(=O)N(Cc2ccc(F)cc2)C(=Nc2ccc(OC)cc2)S1 (stereo not drawn)	-	-	-	?	?	7.4µM
O=C(NCCc1ccc(Cl)cc1)c1cc2c(s1)-c1ccccc1OC2	.	-	-	.	.	.
CSc1sc(-c2n[nH]c(=S)n2C)c2c1C=CCC2	?	-	-	5.9µM	?	?
CCN(C(=O)CN1C(=O)NC2(CCc3ccccc32)C1=O)C1CCCCC1 (stereo not drawn)	-	-	-99.9	-	-	-
CSc1nc(O)c(C(c2ccc(C)cc2)c2c(O)nc(SC)[nH]c2=O)c(=O)[nH]1	-	.	-	-	.	-
NS(=O)(=O)c1ccc(NC(=O)CN2C(=O)COc3ccc(Cl)cc32)cc1	.	-	-	.	-	.

Screening data from PubChem BioAssay.
